Results reported in PubChem BioAssay (Tox21).
Values joined by “and” are separate entries in the source; they are usually repeats but may differ in a detail not shown here. Identical values can stand only once. Inconclusive results are not listed. Entries that show only a call come without a potency. Some structures have more than one record in an assay (separate samples or runs), and their calls can disagree. Active and inactive are the calls of the source. Unless noted, the call rests on the fitted dose curve; in most records, active means well fitted curve in the direction sought with a large enough effect in the repeat runs; inconclusive means weak or mixed curves; inactive means no such curve, though single readings can be large; an effect the other way counts as inactive or inconclusive.

Columns and labels:
[1] = molecular target: Luciferin 4-monooxygenase (Photinus pyralis) (UniProt P08659); test: qHTS assay to identify small molecule inhibitors of firefly luciferase (AID 1224835); further: nearly all actives have a fitted effect of over 25% in size; further: potency means the concentration at half of the fitted maximal effect
Luciferin 4-monooxygenase (Photinus pyralis), sequence (P08659 whole entry, looked up): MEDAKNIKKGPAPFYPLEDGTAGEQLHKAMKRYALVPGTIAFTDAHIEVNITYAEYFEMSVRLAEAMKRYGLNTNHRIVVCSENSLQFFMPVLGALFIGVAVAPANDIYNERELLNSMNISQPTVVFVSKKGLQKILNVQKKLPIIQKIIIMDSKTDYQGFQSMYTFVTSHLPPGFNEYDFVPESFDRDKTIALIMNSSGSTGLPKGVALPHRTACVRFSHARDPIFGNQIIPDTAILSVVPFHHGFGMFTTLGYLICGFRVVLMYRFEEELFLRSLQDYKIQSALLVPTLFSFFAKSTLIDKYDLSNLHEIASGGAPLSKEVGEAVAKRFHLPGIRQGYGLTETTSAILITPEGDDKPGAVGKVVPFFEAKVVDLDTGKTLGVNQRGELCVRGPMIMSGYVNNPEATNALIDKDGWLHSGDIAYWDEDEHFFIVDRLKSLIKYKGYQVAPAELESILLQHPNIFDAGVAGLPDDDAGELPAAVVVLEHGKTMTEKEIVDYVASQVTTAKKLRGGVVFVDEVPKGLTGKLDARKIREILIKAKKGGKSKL
Procedure, shortened: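 Quantitative HTS format; KM concentrations of both substrates. Purified P. pyralis FLuc activity quantified from luminescence images.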

[2] = qHTS assay to identify small molecule agonists of the constitutive androstane receptor (CAR) signaling pathway - cell viability counter screen (AID 1224836); further: nearly all actives have a fitted effect of over 45% in size; further: potency means the concentration at half of the fitted maximal effect
Procedure, shortened: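 Using CellTiter-Fluor, viability of HepG2 cells harbouring hCAR and CYP2B6-2.2kb was measured following 23 h incubation with a 15-concentration compound series plus PK11195 (0.75 uM final).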

[3] = qHTS assay to identify small molecule antagonists of the constitutive androstane receptor (CAR) signaling pathway - cell viability counter screen (AID 1224837); further: nearly all actives have a fitted effect of over 45% in size; further: potency means the concentration at half of the fitted maximal effect
Procedure, shortened: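 Counter screen run in HepG2-CYP2B6-hCAR cells: 4 hr settle, compound titration (15 concentrations) with 50 nM CITCO, 23 hr at 37 C/5% CO2, CellTiter-Fluor fluorescence.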

[4] = molecular target: Nuclear receptor subfamily 1 group I member 3 (Homo sapiens) (UniProt Q14994); test: qHTS assay to identify small molecule antagonists of the constitutive androstane receptor (CAR) signaling pathway (AID 1224838);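 further: HepG2 cells stably expressing hCAR with CYP2B6 luciferase reporter stimulated by CITCO; nearly all actives have a fitted effect of over 40% in size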; further: potency means the concentration at half of the fitted maximal effect
Nuclear receptor subfamily 1 group I member 3 (Homo sapiens), sequence (Q14994 whole entry, looked up): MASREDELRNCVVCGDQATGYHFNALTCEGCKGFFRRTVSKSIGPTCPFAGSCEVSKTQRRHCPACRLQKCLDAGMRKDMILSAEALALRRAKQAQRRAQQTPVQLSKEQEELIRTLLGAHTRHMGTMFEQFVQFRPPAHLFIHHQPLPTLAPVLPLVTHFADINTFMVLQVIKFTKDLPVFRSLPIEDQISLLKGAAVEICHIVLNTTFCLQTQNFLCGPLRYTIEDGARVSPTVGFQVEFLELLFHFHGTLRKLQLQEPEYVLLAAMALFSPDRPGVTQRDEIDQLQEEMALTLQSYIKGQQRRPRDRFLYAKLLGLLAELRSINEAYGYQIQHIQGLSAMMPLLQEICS
Procedure, shortened: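 Cell line: HepG2 double-stable for hCAR and CYP2B6-2.2kb reporter. Agonist: CITCO, 50 nM final. Compounds: 15 concentrations, 24 h, 37 C. Detection: ONE-Glo luminescence.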

[5] = molecular target: Nuclear receptor subfamily 1 group I member 3 (Homo sapiens) (UniProt Q14994); test: qHTS assay to identify small molecule agonists of the constitutive androstane receptor (CAR) signaling pathway (AID 1224839);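 further: HepG2 cells stably carrying human CAR and a CYP2B6 luciferase reporter; nearly all actives have a fitted effect of over 15% in size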
Procedure, shortened: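 Double-stable HepG2 cells (hCAR, CYP2B6-2.2kb) seeded 4 h before compound addition. Exposure 24 h with 0.75 uM PK11195 final. Luciferase detected by ONE-Glo.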

[6] = qHTS assay to identify small molecule antagonists of the estrogen related receptor signaling pathway with the pleiotropic PPARgamma coactivator (PGC) from Tox21 10K library - cell viability counter screen (AID 1224840; active means well fitted cell-killing curve with a large enough effect in the repeat runs, not every such curve was filed as active; further: nearly all actives have a fitted effect of over 40% in size; further: potency means the concentration at half of the fitted maximal effect)
Procedure, shortened: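 Following seeding of 2,000 PGC/ERR cells/well and 6 hours' incubation, test compounds were delivered in DMSO. The plates then sat 17.5 hours at 37 C before a fluorogenic live-cell protease reagent (CellTiter-Fluor) was read after 30 min.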

[7] = qHTS assay to identify small molecule antagonists of the estrogen related receptor signaling pathway with the pleiotropic PPARgamma coactivator (PGC) from Tox21 10K library (AID 1224841; call rule not given here; further: actives are mostly falling curves and most rising ones were filed inactive; nearly all actives have a fitted effect of over 50% in size; further: potency means the concentration at half of the fitted maximal effect)
Procedure, shortened: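 qHTS antagonist format: PGC/ERR cells, 2k/well, compound in DMSO by pin transfer after 6 h attachment, 18 h treatment at 37 C, One-Glo luminescence read at 30 min.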

[8] = molecular target: Thyrotropin receptor (Homo sapiens) (UniProt P16473); test: qHTS assay to identify small molecule agonists of the thyroid stimulating hormone receptor (TSHR) signaling pathway (AID 1224843; calls by dose curve; further: nearly all actives have a fitted effect of over 45% in size)
Thyrotropin receptor (Homo sapiens), sequence (P16473 whole entry, looked up): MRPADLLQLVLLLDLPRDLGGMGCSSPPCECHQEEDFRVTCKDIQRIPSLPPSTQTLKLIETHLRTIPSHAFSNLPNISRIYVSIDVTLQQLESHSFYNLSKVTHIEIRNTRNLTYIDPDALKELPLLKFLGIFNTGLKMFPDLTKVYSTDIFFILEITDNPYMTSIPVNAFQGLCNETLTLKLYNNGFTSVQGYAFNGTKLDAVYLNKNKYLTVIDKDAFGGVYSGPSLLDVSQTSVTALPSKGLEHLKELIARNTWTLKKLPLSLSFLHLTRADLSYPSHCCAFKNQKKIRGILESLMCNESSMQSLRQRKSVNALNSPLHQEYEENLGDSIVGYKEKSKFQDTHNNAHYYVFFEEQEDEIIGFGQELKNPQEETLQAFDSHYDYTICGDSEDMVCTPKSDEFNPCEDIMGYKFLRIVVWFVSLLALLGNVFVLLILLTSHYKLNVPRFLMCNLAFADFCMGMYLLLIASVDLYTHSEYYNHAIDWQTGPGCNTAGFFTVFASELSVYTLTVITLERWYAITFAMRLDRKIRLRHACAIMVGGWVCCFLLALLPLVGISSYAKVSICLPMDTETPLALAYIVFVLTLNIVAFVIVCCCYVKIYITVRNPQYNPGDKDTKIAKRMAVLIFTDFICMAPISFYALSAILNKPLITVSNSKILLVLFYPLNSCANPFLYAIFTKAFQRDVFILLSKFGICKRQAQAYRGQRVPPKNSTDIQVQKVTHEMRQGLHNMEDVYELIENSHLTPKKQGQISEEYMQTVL
Procedure, shortened: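 Cell line HEK293 with TSHR; density 800/well. Exposure 30 min RT. Readout HTRF cAMP (cAMP-d2/anti-cAMP-cryptate), 1 h RT before reading.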

[9] = qHTS assay to identify small molecule agonists of the hypoxia (HIF-1) signaling pathway - cell viability counter screen (AID 1224844; calls by dose curve; further: nearly all actives have a fitted effect of over 50% in size; further: potency means the concentration at half of the fitted maximal effect)
Procedure, shortened: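 Cells (HRE-bla ME-180, 2,000 per well) sat 5 hrs at 37C, got compound for 17 hrs, were read for CCF4-AM FRET, and were finally lysed with CellTiter-Glo for a 30 min room-temperature luminescence read.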

[10] = qHTS assay to identify small molecule agonists of H2AX (AID 1224845; active means well fitted activation curve with a large enough effect in the signal ratio in the repeat runs, not every such curve was filed as active; the % refers to the signal ratio; further: potency means the concentration at half of the fitted maximal effect)
Procedure, shortened: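 Wild-type CHO-K1 cells plated overnight, then exposed 3 hr at 37C to compounds at 15 concentrations (0.76% DMSO). Lysed, then HTRF anti-pH2AX(S139)-cryptate/anti-H2AX-d2 detection after 24 hr at room temperature; emissions 665 and 620 nm.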

[11] = qHTS assay to identify small molecule agonists of the hypoxia (HIF-1) signaling pathway (AID 1224846; active means well fitted activation curve with a large enough effect in the signal ratio in the repeat runs, not every such curve was filed as active; the % refers to the signal ratio)
Procedure, shortened: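 A low-serum medium (0.5% dialyzed FBS) holding 2,000 HRE-bla ME-180 cells per well is preincubated for 5 hrs, dosed with compounds by pintool, and kept a further 17 hrs at 37C, 5% CO2 before CCF4-AM FRET detection of beta-lactamase.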

[12] = qHTS assay to identify small molecule agonists of H2AX - cell viability counter screen (AID 1224847; calls by dose curve; further: nearly all actives have a fitted effect of over 30% in size; further: potency means the concentration at half of the fitted maximal effect)
Procedure, shortened: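 Quantitative HTS viability measurement: CHO-K1 wild-type cells in serum (10% FBS) medium, short 3 hr drug exposure at 37C with 0.76% DMSO, CellTiter-Glo luminescent detection.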

[13] = qHTS assay to identify small molecule antagonists of the estrogen related receptor (ERR) signaling pathway from Tox21 library (AID 1224848); further: nearly all actives have a fitted effect of over 50% in size; further: potency means the concentration at half of the fitted maximal effect
Procedure, shortened: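 Screening used an ERR reporter line supplied by NTP, exposed for 18 h at 37 C to library compounds delivered in DMSO. Signal was luciferase luminescence developed with ONE-Glo at room temperature for 30 min.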

[14] = qHTS assay to identify small molecule agonists of the estrogen related receptor (ERR) signaling pathway from Tox21 library (AID 1224849; calls by dose curve; further: nearly all actives have a fitted effect of over 15% in size); details: ERR reporter cell line, ONE-Glo luciferase, 18 h; at 92.4 µM (top of the series) unless noted
Procedure, shortened: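 Screening used an NTP-provided ERR luciferase cell line. Compounds in DMSO were added 6 h after seeding and left 18 h at 37 C before a 30 min ONE-Glo step and luminescence reading.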

[15] = qHTS RealTime-Glo MT Cell Viability Assay in HEK293 cells - 32 hour (AID 1224868); further: nearly all actives have a fitted effect of over 50% in size; further: potency means the concentration at half of the fitted maximal effect
Procedure, shortened: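 Cells + reagent dispensed (600 cells/well, HEK293) → 5 h at 37 C/5% CO2 → 23 nL compound in DMSO pinned → 40 h at 37 C → luminescence read at 0, 8, 16, 24, 32, 40 h.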

[16] = A CellTox Green Cytotoxicity Assay to monitor cytotoxicity in HEK293 cells - 0 hour (AID 1224869); further: nearly all actives have a fitted effect of over 50% in size
Procedure, shortened: (§1)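 Fluorescence intensity, read at 0, 8, 16, 24, 32 and 40 h of compound treatment, reflected dye binding to DNA of dead HEK293 cells; compounds (23 nL, DMSO) were added 5 h after plating cells with reagent.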

[17] = qHTS RealTime-Glo MT Cell Viability Assay in HepG2 cells - 40 hour (AID 1224870); further: nearly all actives have a fitted effect of over 50% in size
Procedure, shortened: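 HepG2 cells mixed with RealTime-Glo MT reagents (NanoLuc plus cell-permeant prosubstrate) were seeded at 600 cells/well, incubated 5 h at 37 C/5% CO2, then pinned with compounds in DMSO; nonlytic luminescence tracked viability during 40 h treatment.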

[18] = A CellTox Green Cytotoxicity Assay to monitor cytotoxicity in HEK293 cells - 40 hour (AID 1224871); further: nearly all actives have a fitted effect of over 45% in size
Procedure, shortened: as §1

[19] = qHTS RealTime-Glo MT Cell Viability Assay in HepG2 cells - 24 hour (AID 1224867); further: nearly all actives have a fitted effect of over 50% in size
Procedure, shortened: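 Real-time, nonlytic viability: 600 HepG2 cells/well mixed with NanoLuc enzyme plus prosubstrate; 5 h settle, compound (DMSO) added by pintool; luminescence monitored over 40 h at 37 C.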

[20] = qHTS assay to identify small molecule agonists of the estrogen related receptor signaling pathway with the pleiotropic PPARgamma coactivator (PGC) from Tox21 10K library (AID 1224842); further: nearly all actives have a fitted effect of over 15% in size
Procedure, shortened: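 PGC/ERR reporter cells (NTP line) were seeded 2,000 per well, rested 6 h at 37 C/5% CO2, then pin-dosed with compounds in DMSO for 18 h at 37 C; luciferase read by One-Glo luminescence after 30 min at room temperature.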

With `CCCCCCCC/C=C/CCCOC(C)=O` the Potency [1] was “inactive”, the Potency [2] was “inactive” and the Potency [3] was “inactive”. For the same compound, the Potency [4] was “inactive”, the Potency [5] was “inactive” and the Potency [6] was “inactive”. For the same compound, the Potency [7] was “inactive”, the Potency [8] was “inactive” and the Potency [9] was “inactive”. For the same compound, the Potency [10] was “inactive”, the outcome [11] was “inactive” and the Potency [12] was “inactive”. The Potency [13] was “inactive”, the activity change, positive = activation [14] was 1.58% (inactive) and the Potency [15] was “inactive”. The Potency [16] was “inactive”, the Potency [17] was “inactive” and the Potency [18] was “inactive”.
For `O=C[C@H](O)[C@H](O)[C@H](O)CO`, the Potency [1] was “inactive”, the Potency [2] was “inactive” and the Potency [3] was “inactive”. The Potency [4] was “inactive”, the Potency [5] was “inactive” and the Potency [6] was “inactive”. The Potency [8] was “inactive”, the Potency [9] was “inactive” and the Potency [10] was “inactive”. For the same compound, the outcome [11] was “inactive”, the Potency [12] was “inactive” and the Potency [19] was “inactive”. The Potency [15] was “inactive”, the Potency [16] was “inactive” and the Potency [17] was “inactive”. For the same compound, the Potency [18] was “inactive”.
In the case of `O=C1c2c(O)ccc([N+](=O)[O-])c2C(=O)c2c([N+](=O)[O-])ccc(O)c21`, the Potency [1] is reported as 62.7 µM (active), the Potency [2] is reported as 24.1 µM (active) and the Potency [3] is reported as 24.1 µM (active). The Potency [4] was 24.1 µM (active), the Potency [5] was “inactive” and the Potency [6] was 30.4 µM (active). The Potency [7] was 9.6 µM (active), the Potency [20] was “inactive” and the Potency [9] was 6.85 µM (active). For the same compound, the Potency [12] was 50 µM (active), the Potency [13] was 15.2 µM (active) and the activity change, positive = activation [14] was -80% (inactive). The Potency [15] was 24.3 µM (active), the Potency [16] was “inactive” and the Potency [18] was “inactive”.
In the case of `CC(C)(c1cc(Br)c(O)c(Br)c1)c1cc(Br)c(O)c(Br)c1`, the Potency [1] is reported as 79.4 µM (active) and inactive, the Potency [2] is reported as “inactive” and the Potency [3] is reported as “inactive”. For the same compound, the Potency [4] was “inactive”, the Potency [5] was “inactive” and the Potency [6] was “inactive”. For the same compound, the Potency [7] was “inactive”, the Potency [20] was “inactive” and the Potency [8] was “inactive”. The Potency [9] was 54.8 µM (active) and 48.9 µM (active), the Potency [10] was 113 µM (active) and the Potency [12] was 89.5 µM (active). The Potency [13] was 54.3 µM (active) and inactive, the activity change, positive = activation [14] was -21.4% (inactive) and -40.7% (inactive) and -13.4% (inactive) and the Potency [19] was “inactive”. For the same compound, the Potency [15] was “inactive”, the Potency [16] was “inactive” and the Potency [17] was “inactive”. The Potency [18] was “inactive”.
With `CCc1cccc(CC)c1NC(=O)C(=O)O` the Potency [1] was “inactive”, the Potency [2] was “inactive” and the Potency [3] was “inactive”. The Potency [4] was “inactive”, the Potency [5] was “inactive” and the Potency [6] was “inactive”. For the same compound, the Potency [7] was “inactive”, the Potency [20] was “inactive” and the Potency [8] was “inactive”. The Potency [9] was “inactive”, the Potency [10] was “inactive” and the outcome [11] was “inactive”. For the same compound, the Potency [12] was “inactive”, the Potency [13] was “inactive” and the activity change, positive = activation [14] was -1.7% (inactive). The Potency [15] was “inactive”, the Potency [16] was “inactive” and the Potency [17] was “inactive”. The Potency [18] was “inactive”.
With `O=C1OC(=O)c2cccc3cccc1c23` the Potency [1] was “inactive”, the Potency [2] was “inactive” and the Potency [3] was “inactive”. For the same compound, the Potency [4] was “inactive”, the Potency [5] was “inactive” and the Potency [6] was “inactive”. The Potency [7] was “inactive”, the Potency [20] was “inactive” and the Potency [9] was “inactive”. For the same compound, the outcome [11] was “inactive”, the Potency [13] was “inactive” and the activity change, positive = activation [14] was -2.65% (inactive). The Potency [19] was “inactive”, the Potency [15] was “inactive” and the Potency [16] was “inactive”. The Potency [17] was “inactive” and the Potency [18] was “inactive”.
